# Measurements as given in PubChem BioAssay (Tox21).
# Values joined by “and” are separate entries in the source; they are usually repeats but may differ in a detail not shown here. Identical values can stand only once. Inconclusive results are not listed. Where a call stands in place of a potency, no number is given. Where a structure was tested more than once in an assay, its records may differ in their call. Active and inactive are the calls of the source. Unless noted, calls come from the whole dose curve; as a rule, active = well fitted curve in the direction sought with a large enough effect in the repeat runs; inconclusive = weak or mixed curves; inactive = no such curve, though single readings can be large; an effect the other way counts as inactive or inconclusive.
# What was measured:
# [1] = qHTS assay to identify small molecule antagonists of the TGF-beta/Smad signaling pathway - cell viability counter screen (AID 1346824); note: nearly all actives have a fitted effect of over 50% in size; note: potency is the fitted concentration of half-maximal effect
# How it was run: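 SBE-bla HEK 293T cells, incubated overnight, then compound plus 0.25 ng/mL TGF-beta1 (stock added) for 5 hr at 37 C. Viability was read in the same wells by CellTiter-Glo luminescence after 30 min at room temperature.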
# [2] = qHTS assay to identify small molecule agonists of the TGF-beta/Smad signaling pathway (AID 1346859; active = well fitted activation curve with a large enough effect in the signal ratio in the repeat runs, not every such curve was filed as active; the % refers to the signal ratio; note: series mostly up to about 77 µM)
# How it was run: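 Read-out: fluorescence at 460 and 530 nm (405 nm excitation) after a 2 hr room-temperature incubation with beta-lactamase FRET substrate. SBE-bla HEK 293T cells had been treated with test compounds for 5 hr at 37 C.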
# [3] = target: Thyrotropin-releasing hormone receptor (Homo sapiens) (UniProt P34981); test: qHTS assay to identify small molecule antagonists of the thyrotropin-releasing hormone receptor (TRHR) signaling pathway (AID 1346877; active = well fitted inhibition curve with a large enough effect in the repeat runs, not every such curve was filed as active; note: potency is the fitted concentration of half-maximal effect)
# How it was run: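 Intracellular calcium fluorescence, read kinetically every second over 3 min, reports TRH-evoked signalling in HEK293 cells carrying TRHR. Test compounds were added 5 min ahead of a 1 nM TRH challenge.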
# [4] = target: Thyrotropin-releasing hormone receptor (Homo sapiens) (UniProt P34981); test: qHTS assay to identify small molecule agonists of the thyrotropin-releasing hormone receptor (TRHR) signaling pathway (AID 1346891; calls by dose curve; note: potency is the fitted concentration of half-maximal effect;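 for activation: HEK293 cells expressing TRHR with calcium dye readout; series mostly up to about 58 µM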)
# How it was run: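 HEK293/TRHR cells, 1500 per well, 18 h 37 °C; Ca dye 2 h 37 °C; pin-tool compound addition (agonist mode); kinetic fluorescence 3 min, 1 s reads; 15 concentrations, triplicate.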
# [5] = Human pregnane X receptor (PXR) small molecule agonists, qHTS cell viability counter screen (AID 1346977); note: nearly all actives have a fitted effect of over 50% in size; note: potency is the fitted concentration of half-maximal effect
# How it was run: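 Fluorescence read-out (CellTiter-Fluor) of viability in PXR-Luc HepG2 cells, multiplexed with the luciferase agonist read. Compounds in DMSO added after 5hr plating; 24hr total exposure at 37C, 5% CO2.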
# [6] = Caspase-3/7 induction in HepG2 cells by small molecules, qHTS assay (AID 1346978); note: nearly all actives have a fitted effect of over 15% in size; note: potency is the fitted concentration of half-maximal effect
# How it was run: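 Wild-type HepG2 cells, 2,000/well, settled 5 hr at 37 C and 5% CO2, then compound-treated for 17 hr; caspase-3/7 activity read by luminescent Caspase-Glo 3/7 after 30 min at room temperature.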
# [7] = Caspase-3/7 induction in CHO-K1 cells by small molecules, qHTS cell viability counter screen (AID 1346979); note: nearly all actives have a fitted effect of over 35% in size; note: potency is the fitted concentration of half-maximal effect
# How it was run: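 CHO-K1 wt, 1,500 cells/well; 5hr pre-incubation 37C/5% CO2; compound pin transfer (DMSO); 16hr exposure; CellTiter-Fluor added, 1hr, fluorescence read.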
# [8] = Caspase-3/7 induction in HepG2 cells by small molecules, qHTS cell viability counter screen (AID 1346981); note: nearly all actives have a fitted effect of over 30% in size; note: potency is the fitted concentration of half-maximal effect
# How it was run: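 HepG2, WT, 2,000 cells/well; 5 hr pre-incubation 37 C/5% CO2; compound pin-transferred from DMSO; 16 hr exposure; CellTiter-Fluor, 1 hr; fluorescence read.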
# [9] = target: Nuclear receptor subfamily 1 group I member 2 (Homo sapiens) (UniProt O75469); test: Human pregnane X receptor (PXR) small molecule agonists, qHTS assay (AID 1346982); note: nearly all actives have a fitted effect of over 35% in size; note: potency is the fitted concentration of half-maximal effect
# How it was run: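 Luciferase signal from ONE-Glo (30 min, room temperature) measured activation of hPXR-driven CYP3A4 reporter expression in PXR-Luc HepG2 cells treated with compounds for 24 hr at 37 C.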
# [10] = target: Cytochrome P450 2D6 (Homo sapiens) (UniProt P10635); test: Cytochrome P450 Family 2 Subfamily D Member 6 (CYP2D6) small molecule antagonists: luciferase reporter qHTS assay (AID 1671196); note: nearly all actives have a fitted effect of over 50% in size; note: potency is the fitted concentration of half-maximal effect
# How it was run: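 Read-out is luminescence from luciferin formed by CYP2D6 turnover of a proluciferin substrate, recorded as relative luminescence units. Reactions ran 1 h at room temperature after NADPH regeneration solution was added.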
# [11] = target: Cytochrome P450 2C19 (Homo sapiens) (UniProt P33261); test: Cytochrome P450 Family 2 Subfamily C Member 19 (CYP2C19) small molecule antagonists: luciferase reporter qHTS assay (AID 1671197); note: nearly all actives have a fitted effect of over 65% in size; note: potency is the fitted concentration of half-maximal effect
# How it was run: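 First, compounds are pinned into enzyme-substrate mix and held 10 min at room temperature. Second, NADPH regeneration solution is added and plates incubate 1 h at 37C. Third, detection reagent is added and luminescence read after 20 min.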
# [12] = target: Cytochrome P450 2C9 (Homo sapiens) (UniProt P11712); test: Cytochrome P450 Family 2 Subfamily C Member 9 (CYP2C9) small molecule antagonists: luciferase reporter qHTS assay (AID 1671198); note: nearly all actives have a fitted effect of over 50% in size; note: potency is the fitted concentration of half-maximal effect
# How it was run: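 P450-Glo proluciferin substrate with CYP2C9 enzyme; 10 min RT preincubation, then NADPH regeneration 1 h at 37C; luciferin detection reagent 20 min RT, luminescence in relative luminescence units.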
# [13] = target: Cytochrome P450 1A2 (Homo sapiens) (UniProt P05177); test: Cytochrome P450 Family 1 Subfamily A Member 2 (CYP1A2) small molecule antagonists: luciferase reporter qHTS assay (AID 1671199); note: nearly all actives have a fitted effect of over 50% in size; note: potency is the fitted concentration of half-maximal effect
# How it was run: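 P450-Glo CYP1A2, 1536-well qHTS: enzyme/proluciferin substrate + cpd (DMSO), 10 min RT; NADPH regen, 1 h RT; detection reagent, 20 min; luminescence, RLU.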
# [14] = Caspase-3/7 induction in CHO-K1 cells by small molecules, qHTS assay (AID 1346980); note: nearly all actives have a fitted effect of over 15% in size; note: potency is the fitted concentration of half-maximal effect
# How it was run: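 Wild-type CHO-K1 cells exposed to compounds for 17hr at 37 C, 5% CO2. Caspase-3/7 activity then measured by Caspase-Glo 3/7 luminescence after 30min at room temperature.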
# [15] = qHTS assay to identify small molecule agonists of the TGF-beta/Smad signaling pathway - cell viability counter screen (AID 1346829); note: nearly all actives have a fitted effect of over 45% in size; note: potency is the fitted concentration of half-maximal effect
# How it was run: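 HEK 293T SBE-bla line, 5 hr compound exposure at 37 C, multiplexed CellTiter-Glo viability read by luminescence.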
# [16] = target: Nuclear receptor subfamily 1 group I member 2 (Homo sapiens) (UniProt O75469); test: CYP3A4 induction through human pregnane X receptor (PXR) by small molecules, qHTS assay (AID 1346984); note: nearly all actives have a fitted effect of over 40% in size
# How it was run: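 Luminescence readout: luciferase signal after One-Glo (30 min, room temperature), following 3 h at 37C with 3uM final Luciferin-IPA P450 substrate. Cells were DPX-2 (HepG2, PXR/CYP3A4-luc co-transfected) dosed for 24 h.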
# [17] = target: Nuclear receptor subfamily 1 group I member 2 (Homo sapiens) (UniProt O75469); test: Human pregnane X receptor (PXR) activation by small molecules, qHTS assay (AID 1346985); note: nearly all actives have a fitted effect of over 40% in size
# How it was run: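 DPX-2 cells (HepG2 co-transfected with a PXR response element and a CYP3A4-promoter luciferase construct) were seeded at 2,000 per well, rested 5 hr at 37C, then exposed to DMSO-dissolved compounds for 24 hr. Activation was read as luciferase luminescence.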
# Chain of Nuclear receptor subfamily 1 group I member 2 (Homo sapiens) (O75469 whole entry, looked up): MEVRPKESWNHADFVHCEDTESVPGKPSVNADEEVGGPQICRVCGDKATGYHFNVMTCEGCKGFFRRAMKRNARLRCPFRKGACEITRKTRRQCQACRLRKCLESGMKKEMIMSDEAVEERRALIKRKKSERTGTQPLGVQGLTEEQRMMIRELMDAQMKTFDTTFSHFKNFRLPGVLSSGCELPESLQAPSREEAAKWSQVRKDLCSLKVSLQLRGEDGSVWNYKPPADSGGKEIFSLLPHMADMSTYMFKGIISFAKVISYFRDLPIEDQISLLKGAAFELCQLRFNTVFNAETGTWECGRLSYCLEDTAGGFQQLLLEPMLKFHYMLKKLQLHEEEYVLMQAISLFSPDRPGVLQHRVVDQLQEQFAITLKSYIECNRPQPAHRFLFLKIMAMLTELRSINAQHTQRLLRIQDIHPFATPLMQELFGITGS
# Chain of Cytochrome P450 2C9 (Homo sapiens) (P11712 whole entry, looked up): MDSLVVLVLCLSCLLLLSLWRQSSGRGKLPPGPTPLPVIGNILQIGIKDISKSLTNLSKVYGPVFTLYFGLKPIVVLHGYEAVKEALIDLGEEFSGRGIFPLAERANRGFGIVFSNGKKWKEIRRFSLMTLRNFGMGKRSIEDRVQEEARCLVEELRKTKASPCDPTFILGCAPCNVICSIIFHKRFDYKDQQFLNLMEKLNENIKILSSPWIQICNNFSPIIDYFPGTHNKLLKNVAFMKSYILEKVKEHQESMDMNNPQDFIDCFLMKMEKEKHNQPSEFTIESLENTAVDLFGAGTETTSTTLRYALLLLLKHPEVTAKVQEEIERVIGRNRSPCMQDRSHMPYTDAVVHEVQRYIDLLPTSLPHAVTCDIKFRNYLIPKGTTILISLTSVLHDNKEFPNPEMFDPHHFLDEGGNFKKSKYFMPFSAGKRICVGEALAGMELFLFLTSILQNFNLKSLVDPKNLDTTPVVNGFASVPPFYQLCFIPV
# Chain of Thyrotropin-releasing hormone receptor (Homo sapiens) (P34981 whole entry, looked up): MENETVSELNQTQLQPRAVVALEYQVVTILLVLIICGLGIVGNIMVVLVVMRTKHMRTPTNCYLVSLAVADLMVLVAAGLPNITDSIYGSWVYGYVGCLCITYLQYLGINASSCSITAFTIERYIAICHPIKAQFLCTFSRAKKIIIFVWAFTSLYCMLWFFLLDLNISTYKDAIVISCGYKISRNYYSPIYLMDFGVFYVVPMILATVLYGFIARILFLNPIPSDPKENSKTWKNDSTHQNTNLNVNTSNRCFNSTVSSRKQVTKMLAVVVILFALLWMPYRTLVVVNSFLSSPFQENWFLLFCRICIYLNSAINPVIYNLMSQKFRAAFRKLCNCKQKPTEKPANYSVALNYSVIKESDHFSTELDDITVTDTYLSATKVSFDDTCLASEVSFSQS
# Chain of Cytochrome P450 2D6 (Homo sapiens) (P10635 whole entry, looked up): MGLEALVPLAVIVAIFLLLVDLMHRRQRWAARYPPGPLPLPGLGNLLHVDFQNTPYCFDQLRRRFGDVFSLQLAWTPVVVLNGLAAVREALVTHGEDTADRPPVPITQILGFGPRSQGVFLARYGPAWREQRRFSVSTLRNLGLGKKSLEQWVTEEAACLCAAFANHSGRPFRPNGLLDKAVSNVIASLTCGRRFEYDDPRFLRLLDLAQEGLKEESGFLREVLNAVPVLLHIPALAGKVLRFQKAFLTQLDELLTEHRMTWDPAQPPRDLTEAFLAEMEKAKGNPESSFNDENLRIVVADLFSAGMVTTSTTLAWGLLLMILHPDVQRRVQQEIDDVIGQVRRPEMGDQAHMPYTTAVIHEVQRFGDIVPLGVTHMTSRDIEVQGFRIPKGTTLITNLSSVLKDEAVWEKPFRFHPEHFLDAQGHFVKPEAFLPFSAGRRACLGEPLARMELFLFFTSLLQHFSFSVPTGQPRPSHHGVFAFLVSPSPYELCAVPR
# Chain of Cytochrome P450 2C19 (Homo sapiens) (P33261 whole entry, looked up): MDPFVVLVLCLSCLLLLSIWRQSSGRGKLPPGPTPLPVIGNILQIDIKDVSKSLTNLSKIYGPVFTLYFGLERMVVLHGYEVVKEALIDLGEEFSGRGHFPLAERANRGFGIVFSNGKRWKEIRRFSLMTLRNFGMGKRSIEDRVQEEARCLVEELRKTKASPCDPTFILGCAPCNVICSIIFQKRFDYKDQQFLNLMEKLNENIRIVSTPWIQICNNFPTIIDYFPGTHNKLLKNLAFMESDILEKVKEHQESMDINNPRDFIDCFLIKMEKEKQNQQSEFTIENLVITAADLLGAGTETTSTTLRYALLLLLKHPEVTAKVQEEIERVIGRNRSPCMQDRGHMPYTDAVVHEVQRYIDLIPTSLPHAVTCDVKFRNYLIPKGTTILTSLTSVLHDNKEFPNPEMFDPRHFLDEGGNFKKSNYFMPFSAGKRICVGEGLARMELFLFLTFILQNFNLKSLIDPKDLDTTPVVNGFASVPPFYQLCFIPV
# Chain of Cytochrome P450 1A2 (Homo sapiens) (P05177 whole entry, looked up): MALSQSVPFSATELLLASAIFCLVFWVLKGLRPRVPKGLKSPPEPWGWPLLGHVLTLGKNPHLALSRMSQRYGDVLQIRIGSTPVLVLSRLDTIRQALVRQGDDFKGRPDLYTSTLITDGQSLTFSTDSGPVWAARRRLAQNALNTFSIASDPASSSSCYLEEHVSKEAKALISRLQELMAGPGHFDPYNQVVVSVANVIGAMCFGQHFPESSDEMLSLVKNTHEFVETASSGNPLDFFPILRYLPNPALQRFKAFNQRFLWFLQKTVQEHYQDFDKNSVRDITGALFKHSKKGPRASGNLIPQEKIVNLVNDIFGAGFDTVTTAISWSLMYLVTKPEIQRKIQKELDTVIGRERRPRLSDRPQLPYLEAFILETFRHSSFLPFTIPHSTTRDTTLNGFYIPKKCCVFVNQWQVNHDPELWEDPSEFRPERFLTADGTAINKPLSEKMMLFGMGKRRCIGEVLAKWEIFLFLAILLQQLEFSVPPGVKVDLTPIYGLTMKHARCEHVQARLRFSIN
SMILES,Potency [1],Potency [2],Potency [3],Potency [4],Potency [5],Potency [6],Potency [7],Potency [8],Potency [9],Potency [10],Potency [11],Potency [12],Potency [13],Potency [14],Potency [15],Potency [16],Potency [17]
CCCCCCCCCCCCN(CCO)CCO,inactive,inactive,inactive,inactive,48.4 µM (active),30.5 µM (active),43.1 µM (active),68.3 µM (active),15.3 µM (active),11.2 µM (active),25.1 µM (active),63 µM (active),11.2 µM (active),,,,
CCN=C1C=CC(=C(c2ccc(N(CC)CC)cc2)c2ccc(N(CC)CC)cc2)c2ccccc21,27.4 µM (active),,,inactive,0.682 µM (active),inactive,0.963 µM (active),8.58 µM (active),0.0242 µM (active),12.6 µM (active),17.7 µM (active),15.8 µM (active),25 µM (active),inactive,,,
S=P(N1CC1)(N1CC1)N1CC1,,inactive,inactive,inactive,inactive,inactive,,inactive,,48.6 µM (active),9.42 µM (active),19.3 µM (active),57.7 µM (active),inactive,inactive,inactive,inactive
CC(C(O)c1ccccc1)N(C)CCOC(c1ccccc1)c1ccccc1 (stereo not drawn),,,inactive,inactive,29.8 µM (active),,,,7.5 µM (active),0.174 µM (active),7.76 µM (active),17.4 µM (active),inactive,inactive,inactive,,
CN(C)c1ccc(N=NS(=O)(=O)O)cc1,inactive,inactive,inactive,,20.4 µM (active),inactive,33.8 µM (active),25 µM (active),21.7 µM (active),7.94 µM (active),0.421 µM (active),5.09 µM (active),9.45 µM (active),inactive,,,
C[n+]1c2cc(N)ccc2cc2ccc(N)cc21 (tested in a mixture with another compound),inactive,,inactive,7.56 µM (active),,9.44 µM (active),,,,15.5 µM (active),38.9 µM (active),inactive,2.19 µM (active),inactive,,,
CCCCCCOc1cc(C)c(O)c(C)c1C,,inactive,inactive,inactive,61.9 µM (active),,,,34.8 µM (active),25.5 µM (active),2.02 µM (active),25.5 µM (active),11.4 µM (active),inactive,inactive,,
O=C1c2c(O)ccc(O)c2C(=O)c2c(NCCNCCO)ccc(NCCNCCO)c21,inactive,,inactive,,4.22 µM (active),4.22 µM (active),10.6 µM (active),,,,,,,inactive,,,
CC(C)OC(=O)c1cc(C(=O)OC(C)C)cc([N+](=O)[O-])c1,,inactive,inactive,,,inactive,,,19.8 µM (active),6.87 µM (active),0.0816 µM (active),,2.33 µM (active),inactive,inactive,,
C=CC(C)C#N (stereo not drawn),inactive,inactive,,,inactive,,inactive,,inactive,inactive,,inactive,inactive,inactive,,,
Nc1ccc2cc3ccc(N)cc3nc2c1,inactive,,33.8 µM (active),15.5 µM (active) and 13.5 µM (active),,30.6 µM (active) and 29.8 µM (active),,,,39.9 µM (active),71 µM (active) and inactive,inactive,564 nM (active) and 1.82 µM (active),4.86 µM (active) and 11.9 µM (active),inactive,,
CCCCCCCCCCCCCC[n+]1ccccc1,54.9 µM (active),,,,8.63 µM (active),,27.3 µM (active),27.3 µM (active),8.63 µM (active),1.78 µM (active),,,71 µM (active),inactive,,,
CC1CCCNC1 (stereo not drawn),inactive,inactive,inactive,inactive,,inactive,inactive,inactive,,39.1 µM (active),inactive,inactive,inactive,inactive,,,
O=C(NO)c1ccccc1,,inactive,inactive,inactive,inactive,inactive,65.3 µM (active),,29.2 µM (active),60.2 µM (active),,,,inactive,inactive,,
Cc1cc2c(C(C)C)c(O)c(O)c(C=O)c2c(O)c1-c1c(C)cc2c(C(C)C)c(O)c(O)c(C=O)c2c1O,,inactive,inactive,inactive,18.8 µM (active),,13.3 µM (active),26.6 µM (active),inactive,inactive,,34.7 µM (active),inactive,,,,
C[C@]12CC[C@H]3C(=CCc4cc(O)ccc43)[C@@H]1CCC2=O,inactive,inactive,inactive,,,,61.1 µM (active),,27.3 µM (active),inactive,31.7 µM (active),35.6 µM (active),35.6 µM (active),inactive,,,
O=C(Nc1ccc(Cl)c(Cl)c1)c1cc(Cl)cc(Cl)c1O,19.5 µM (active),,,inactive,4.86 µM (active),inactive,7.7 µM (active),,10.9 µM (active),,,11.2 µM (active),20 µM (active),inactive,6.92 µM (active),,
CCCCCCCC/C=C\CCCCCCCC(=O)NCc1ccc(O)c(OC)c1,inactive,inactive,,,inactive,inactive,inactive,,inactive,,15.5 µM (active),,15.5 µM (active),inactive,,inactive,inactive
NC1(c2ccc(-c3nc4ccn5c(=O)[nH]nc5c4cc3-c3ccccc3)cc2)CCC1,inactive,,inactive,inactive,26.6 µM (active),inactive,26.6 µM (active),,,inactive,inactive,inactive,inactive,inactive,,,
C/C=C/C(=O)Oc1c(CCCCCC(C)C)cc([N+](=O)[O-])cc1[N+](=O)[O-],,,inactive,inactive,15.4 µM (active),,15.4 µM (active),,21.7 µM (active),inactive,35.6 µM (active),2.52 µM (active),25.2 µM (active),48.6 µM (active),,,
